Test results taken from ChEMBL document CHEMBL4513135, “CO-ADD screening of IQOG CSIS (Spain) compounds”.
Entries with a potency or affinity are not part of this list.

System: Cryptococcus neoformans
Details: Concentration 32 ug.mL-1; ASSAY_TEST Inhibition of Fungal Growth; detection method Resazurin; Absorption (OD600-OD570); plate type 384well; NBS; CORNING #3640

Row | SMILES | Inhibition [%]
1 | C#CCNc1nc(NC2CCN(Cc3ccccc3)CC2)c(C#N)cc1C#N.Cl | -92.81
2 | C#CCn1c(N)c(C#N)c2cc(O)ccc21 | -78.39
3 | COc1ccc2cc(C=O)c(Cl)nc2c1 | 26.83
4 | COc1cc(C2C(C#N)=C(N)Oc3ccc4ccccc4c32)ccc1O (stereo not given) | -49.89
5 | CCOC(=O)C1=C(C)OC(N)=C(C#N)C1c1ccccc1OC (stereo not given) | -0.68
6 | COc1ccc(C=C2N=C(c3ccccc3)OC2=O)cc1 | -7.5
7 | Cl.ClCCCCCN1CCCCC1 | -4.11
8 | CNC(=O)c1cc2cc(OC)ccc2[nH]1 | -6.03
9 | CCOC(=O)c1c(C)nc(NC2CCN(Cc3ccccc3)CC2)c(C#N)c1-c1ccccc1 | -46.25
10 | NNC(=O)c1c[nH]c2ccc(OCc3ccccc3)cc12 | 0.02
11 | CN(C)c1nc(N)c(C#N)cc1C#N | -5.23
12 | CCOC(=O)c1c(C)[nH]c(=O)c(C#N)c1-c1ccccc1 | -38.24
13 | N#Cc1c(Cl)nc(Sc2ccccc2)c(C#N)c1-c1ccccc1 | -38.87
14 | CCOC(=O)c1c(C)nc(/N=N/c2nc(C)c(C(=O)OCC)c(-c3ccccc3)c2C#N)c(C#N)c1-c1ccccc1 | -2.65
15 | Cn1ccnc1C1C2=C(CC(C)(C)CC2=O)Oc2nc3c(c(N)c21)CCC3 (stereo not given) | -62.95
16 | CCOC(=O)C1=C(C)NC(N)=C(C#N)C1c1ccc(OC)cc1 (stereo not given) | -57.77
17 | CCOC(=O)c1c(C)nc2nc3c(c(N)c2c1-c1ccccc1OC)CCCCC3 | -93.54
18 | CC(=O)Oc1ccc(C=C2N=C(c3ccccc3)OC2=O)cc1 | -12.33
19 | Cl.Cl.Cn1c(CNc2ccccc2)cc2cc(OCCCC3CCN(Cc4ccccc4)CC3)ccc21 | -74.16
20 | O=C(O)n1ccc2ccccc21 | -3.58

Row | SMILES | Inhibition [%]
21 | Cc1ccc(/C=C(\C#N)C(=O)c2ccccc2)cc1 | -10.05
22 | O=C(N/N=C/c1cccc(Cl)c1)c1cc2ccccc2[nH]1 | -2.87
23 | C#CCNc1nc(N)c(C#N)cc1C#N | -24.9
24 | O=C(N/N=C/c1c[nH]c2ccccc12)c1ccc(Cl)cc1 | -0.09
25 | COc1cc(C2C(C#N)=C(N)Oc3c2ccc2ccccc32)ccc1O (stereo not given) | -42.63
26 | N#Cc1cc(C#N)c(NCCC2CCN(Cc3ccccc3)CC2)nc1N | -88.16
27 | C#CCNc1nc(NC2CCN(Cc3ccccc3)CC2)c(C#N)c(-c2ccccc2)c1C#N | -52.49
28 | Cn1c(C(=O)O)cc2ccccc21 | 5.37
29 | O=C1C=C(Nc2ccccc2)C(=O)N1c1ccccc1 | -3.49
30 | O=Cc1c(-c2ccc(Br)cc2)nc2ccccn12 | -4.41
31 | CC(=O)Oc1ccc(C=C2N=C(C)OC2=O)cc1 | -2.97
32 | Cl.N#Cc1c(Cl)nc(N)nc1NCCO | 8.33
33 | Cc1nc2c3cnn(-c4ccccc4)c3ncn2n1 | -3.17
34 | CCOC(=O)C1=C(C)NC(N)=C(C#N)C1c1ccc([N+](=O)[O-])cc1 (stereo not given) | -47.11
35 | C=C1CN(C)c2c(C#N)cc(C#N)c(=S)n21 | -13.76
36 | C#CCN(C)c1nc(Cl)c(C#N)c(-c2ccccc2)c1C#N | -24.12
37 | CSC1=NC2(CC2c2ccccc2)C(=O)N1 (stereo not given) | 1.03
38 | C#CCN(C)Cc1cc2cc(OCc3ccccc3)ccc2n1C.O=C(O)C(=O)O | -91.88
39 | O=C1NC(=S)N/C1=C\c1ccccc1 | -1.21
40 | O=C(COc1ccc2ccccc2c1)N/N=C/c1c[nH]c2ccccc12 | -4.09
